Source: publication PMC4336329 (PLoS ONE, 2015)
Hit rate of the full screen: of about 310,000 compounds, about 2,200 (0.71%) showed an effect of 50% or more. The effect is printed as a negative number. The sample as a whole holds a higher share of strong results than the screen did.

Biological target: human ether-à-go-go-related gene (hERG) potassium channel (human, UniProt Q12809)
Test: primary screen, population patch clamp on CHO cells stably expressing hERG; higher = less effect of the substance

Sequence of human ether-à-go-go-related gene (hERG) potassium channel (Q12809 whole entry, looked up): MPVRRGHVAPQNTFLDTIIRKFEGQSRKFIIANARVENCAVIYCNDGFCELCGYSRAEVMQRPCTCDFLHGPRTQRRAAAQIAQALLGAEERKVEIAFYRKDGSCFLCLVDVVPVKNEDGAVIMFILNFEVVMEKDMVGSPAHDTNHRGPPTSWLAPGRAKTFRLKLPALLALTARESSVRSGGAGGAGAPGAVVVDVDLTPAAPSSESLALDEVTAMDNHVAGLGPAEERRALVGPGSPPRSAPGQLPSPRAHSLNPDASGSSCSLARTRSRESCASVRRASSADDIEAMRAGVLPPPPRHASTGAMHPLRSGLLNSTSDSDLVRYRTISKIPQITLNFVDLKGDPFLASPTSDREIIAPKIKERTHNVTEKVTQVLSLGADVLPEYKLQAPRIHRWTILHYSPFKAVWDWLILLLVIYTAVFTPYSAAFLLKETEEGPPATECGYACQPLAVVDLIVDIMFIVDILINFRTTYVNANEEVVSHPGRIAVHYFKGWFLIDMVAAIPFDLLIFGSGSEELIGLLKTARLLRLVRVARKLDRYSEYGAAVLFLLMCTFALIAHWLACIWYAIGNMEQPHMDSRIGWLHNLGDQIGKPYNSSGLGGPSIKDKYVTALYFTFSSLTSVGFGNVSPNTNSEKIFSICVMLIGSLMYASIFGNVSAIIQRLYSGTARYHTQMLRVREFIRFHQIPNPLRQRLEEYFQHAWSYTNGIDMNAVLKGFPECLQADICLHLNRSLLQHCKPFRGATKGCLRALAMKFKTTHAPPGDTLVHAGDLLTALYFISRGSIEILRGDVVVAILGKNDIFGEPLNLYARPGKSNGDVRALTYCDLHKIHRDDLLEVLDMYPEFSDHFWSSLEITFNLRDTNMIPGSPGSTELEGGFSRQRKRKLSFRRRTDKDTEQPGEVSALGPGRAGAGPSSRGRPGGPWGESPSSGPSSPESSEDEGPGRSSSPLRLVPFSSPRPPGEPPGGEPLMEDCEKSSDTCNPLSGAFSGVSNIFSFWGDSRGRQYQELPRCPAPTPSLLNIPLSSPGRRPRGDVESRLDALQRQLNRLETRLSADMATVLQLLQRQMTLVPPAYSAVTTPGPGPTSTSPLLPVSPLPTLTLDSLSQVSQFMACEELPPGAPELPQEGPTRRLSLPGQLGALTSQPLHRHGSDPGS

Row | SMILES | hERG current change (%, negative = inhibition) at 1uM
1 | CCOC(=O)C1(CCc2ccccc2)CCN(Cc2ccc(NC(C)=O)cc2)CC1 | -72.5%
2 | N#Cc1ccc(OCC(O)CN2CCN(c3ncc(C(F)(F)F)cc3Cl)CC2)cc1 (stereo not drawn) | -81.4%
3 | CC(=O)NC(CC(=O)OCc1ccc([N+](=O)[O-])cc1)c1ccccc1 (stereo not drawn) | -27%
4 | COC(=O)c1[nH]c2ccccc2c1NC(=O)CN1CCN(C/C=C/c2ccccc2)CC1 | -84.4%
5 | CCC(=O)Nc1nnc(S(=O)(=O)N(CC)c2ccc(OC)cc2)s1 | 23.9%
6 | Nc1ccc(Sc2ccccc2Cl)nc1 | 0.8%
7 | CCCCNC(=O)CCCCCNS(=O)(=O)c1ccc(Br)cc1 | -26.3%
8 | Cl.O.O=c1c2ccccc2nc2n1CC/C2=C/N1CCN(c2cccc(C(F)(F)F)c2)CC1 | 5.54%
9 | CCc1nn(CC(=O)NCCCN(C)C2CCCCC2)c(=O)c2cc3occc3n12 | 2.42%
10 | COC(=O)C(C)Sc1nnc(SC(C)C(=O)OC)s1 (stereo not drawn) | 23%
11 | O=C(NC(c1ccccc1)c1ccccn1)c1cccc([N+](=O)[O-])c1 (stereo not drawn) | 12.3%
12 | O=C(Cc1ccccc1)N1CCN(C/C=C/c2ccccc2)CC1 | -6.02%
13 | CC1=C(C(N)=O)C(c2ccc(Br)cc2)n2nc(CCCO)nc2N1 (stereo not drawn) | 13.1%
14 | COc1ccc(CCN(C)C(=O)c2ccc(S(=O)(=O)Nc3ccccc3C)cc2)cc1OC | 10.8%
15 | Cc1ccc(CN2CCC(C(=O)Nc3cccc(-c4cccc(F)c4)c3)CC2)o1 | -28.7%
16 | COc1ccc(NC(=O)CN2CCN(CC(=O)Nc3ccc(F)cc3)CC2)cc1Cl | -88.6%
17 | Cc1ccc(S(=O)(=O)N2CCN(C(=O)c3nn(C(C)C)c(=O)c4ccccc34)CC2)cc1C | 5.96%
18 | CC(=O)c1ccc(S(=O)(=O)N2CCCC(N(C)CCc3ccccn3)C2)cc1 (stereo not drawn) | -44.4%
19 | CNC(=O)c1cc2c(=O)n3cccc(C)c3nc2n(C(C)C)c1=N | -82.3%
20 | COc1ccc(CCn2c(=N)c(C(=O)NC3CCCC3)cc3c(=O)n4ccccc4nc32)cc1OC | -46.9%

Row | SMILES | hERG current change (%, negative = inhibition) at 1uM
21 | CCOCCCn1c(=NC(=O)c2ccco2)c(C(=O)OCC)cc2c(=O)n3cccc(C)c3nc21 | -73.9%
22 | Cc1ccc(C2=CC(=O)C[C@H](c3ccc(F)cc3)C2)cc1 | 14.5%
23 | CCOC(=O)N/N=C/c1ccc(C)o1 | 5.21%
24 | O=C(Cc1ccc([N+](=O)[O-])cc1)Nc1ccc2c(c1)CCC2 | 10.4%
25 | Cc1ccc(S(=O)(=O)Nc2ccc3c(c2)nc(CCN2CCCCC2)n3C)cc1 | -29.7%
26 | COC(=O)c1ccc(Cn2nc(C)c([N+](=O)[O-])c2C)o1 | 2.01%
27 | O=C(Cn1nc(-c2ccccc2)c2ccccc2c1=O)Nc1ccc2c(c1)nc1n2CCOC1 | 13.3%
28 | CC(=O)Nc1ccc(NC(=O)C(C)OC(=O)CCC(=O)c2ccc(F)cc2)cc1 (stereo not drawn) | 8.41%
29 | BrCC1C[n+]2c(SCc3ccccc3)nc3sc4c(c3c2O1)CCCC4.[Br-] (stereo not drawn) | 10.3%
30 | COc1ccc(/C=C(\NC(=O)c2ccc(C)cc2)C(=O)NCCCn2ccnc2)cc1OC | 12.1%
31 | O=C(C[n+]1cn(C(F)F)c2ccccc21)c1ccc(OC(F)F)cc1.[Br-] | -53.7%
32 | O=C(Nc1ccc(N2CCN(C(=O)c3cccs3)CC2)cc1)c1ccc(Br)o1 | -52.7%
33 | CCOCc1c(C(=O)NC2CCCCCC2)oc2ccccc12 | -1.11%
34 | Cn1cnnc1SCc1ccccc1Br | 12.6%
35 | Br.CCn1c2c(c(=N)c3c1CCC3)CCC2 | 6.51%
36 | O=C1N(Cc2cccc(Cl)c2)C[C@@H]2C[C@@H](c3cccn3-c3nccs3)N3CCC[C@@]123 | -19.2%
37 | CCC(=O)N1c2ccc(S(=O)(=O)N3CCN(C)CC3)cc2CC1C (stereo not drawn) | 4.4%
38 | CCn1c(CN2CCN(Cc3ccc(C)cc3)C(CCO)C2)nc2ccccc21 (stereo not drawn) | -50.5%
39 | COc1ccc(N(C(=O)/C=C/c2ccccc2)C2=CC3CCC(C2)N3C)cc1.Cl (stereo not drawn) | -70.3%
